Experimental data from PubChem BioAssay (Tox21).
Values joined by “and” are separate entries in the source; they are usually repeats but may differ in a detail not shown here. Identical values can stand only once. Inconclusive results are not listed. Where a call stands in place of a potency, no number is given. The source holds several records for some structures; these can differ, active in one and inactive in another. Active and inactive are the calls of the source. Unless noted, calls follow the shape of the dose curve; as a rule, active = well fitted curve in the direction sought with a large enough effect in the repeat runs; inconclusive = weak or mixed curves; inactive = no such curve, though single readings can be large; an effect the other way counts as inactive or inconclusive.

Columns and labels:
[1] = qHTS assay to identify aromatase inhibitors - cell viability counter screen (AID 743084);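 also: cells stimulated with testosterone during compound exposure; nearly all actives have a fitted effect of over 55% in size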; also: potency is read from the fitted curve at half-maximal effect
[2] = target: Aryl hydrocarbon receptor (Homo sapiens) (UniProt P35869); test: qHTS assay to identify small molecule that activate the aryl hydrocarbon receptor (AhR) signaling pathway (AID 743085); also: nearly all actives have a fitted effect of over 15% in size; also: potency is read from the fitted curve at half-maximal effect;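 as to activation: HG2L7.5c1 human HepG2 liver cells with stably integrated DRE-driven firefly reporter; series mostly up to about 70 µM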
Chain of Aryl hydrocarbon receptor (Homo sapiens) (P35869 whole entry, looked up): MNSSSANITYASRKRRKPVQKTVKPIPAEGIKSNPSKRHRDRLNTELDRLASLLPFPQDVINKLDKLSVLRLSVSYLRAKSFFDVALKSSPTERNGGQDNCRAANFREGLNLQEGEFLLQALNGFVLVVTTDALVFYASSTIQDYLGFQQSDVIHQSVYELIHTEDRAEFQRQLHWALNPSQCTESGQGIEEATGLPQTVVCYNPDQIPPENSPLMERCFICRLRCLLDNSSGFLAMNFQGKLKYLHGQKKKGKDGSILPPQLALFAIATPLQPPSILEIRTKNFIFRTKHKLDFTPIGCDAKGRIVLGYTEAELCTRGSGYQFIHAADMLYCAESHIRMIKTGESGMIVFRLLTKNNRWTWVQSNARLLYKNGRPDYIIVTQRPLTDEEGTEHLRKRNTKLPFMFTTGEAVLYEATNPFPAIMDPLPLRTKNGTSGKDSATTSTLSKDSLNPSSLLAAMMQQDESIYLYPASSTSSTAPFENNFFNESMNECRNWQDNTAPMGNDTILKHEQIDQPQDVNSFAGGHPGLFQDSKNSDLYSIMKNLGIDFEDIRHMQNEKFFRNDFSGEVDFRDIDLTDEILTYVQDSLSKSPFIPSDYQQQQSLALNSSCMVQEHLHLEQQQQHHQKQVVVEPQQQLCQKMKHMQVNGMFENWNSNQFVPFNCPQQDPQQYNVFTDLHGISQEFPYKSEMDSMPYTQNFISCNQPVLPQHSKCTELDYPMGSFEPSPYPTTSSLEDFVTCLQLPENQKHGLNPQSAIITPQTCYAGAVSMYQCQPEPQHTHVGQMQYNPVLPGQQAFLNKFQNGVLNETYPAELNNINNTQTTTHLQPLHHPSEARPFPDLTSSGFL
Method in brief: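 Steps: seed HepG2-AhR-luc cells; allow 5 h at 37C; pin-transfer test compound or vehicle; incubate 24 h at 37C; add viability dye (30 min, 37C) and read fluorescence; add luciferase substrate (30 min, RT) and read luminescence.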

[3] = qHTS assay to identify small molecule that activate the aryl hydrocarbon receptor (AhR) signaling pathway - cell viability counter screen (AID 743086);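 also: HepG2 liver cells carrying the AhR DRE luciferase reporter; series mostly up to about 70 µM; nearly all actives have a fitted effect of over 45% in size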
Method in brief: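 HepG2-AhR-luc (HG2L7.5c1) cells, 4000/well, were preincubated 5 h at 37C, exposed to compound in qHTS format for 24 hr at 37C, then given CellTiter-Fluor for 30 min; viability was read as fluorescence in the reporter wells.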

[4] = target: Peroxisome proliferator-activated receptor gamma (Homo sapiens) (UniProt P37231); test: qHTS assay to identify small molecule agonists of the peroxisome proliferator-activated receptor gamma (PPARg) signaling pathway (AID 743094; active = well fitted activation curve with a large enough effect in the signal ratio in the repeat runs, not every such curve was filed as active; the % refers to the signal ratio; also: potency is read from the fitted curve at half-maximal effect)
Chain of Peroxisome proliferator-activated receptor gamma (Homo sapiens) (P37231 whole entry, looked up): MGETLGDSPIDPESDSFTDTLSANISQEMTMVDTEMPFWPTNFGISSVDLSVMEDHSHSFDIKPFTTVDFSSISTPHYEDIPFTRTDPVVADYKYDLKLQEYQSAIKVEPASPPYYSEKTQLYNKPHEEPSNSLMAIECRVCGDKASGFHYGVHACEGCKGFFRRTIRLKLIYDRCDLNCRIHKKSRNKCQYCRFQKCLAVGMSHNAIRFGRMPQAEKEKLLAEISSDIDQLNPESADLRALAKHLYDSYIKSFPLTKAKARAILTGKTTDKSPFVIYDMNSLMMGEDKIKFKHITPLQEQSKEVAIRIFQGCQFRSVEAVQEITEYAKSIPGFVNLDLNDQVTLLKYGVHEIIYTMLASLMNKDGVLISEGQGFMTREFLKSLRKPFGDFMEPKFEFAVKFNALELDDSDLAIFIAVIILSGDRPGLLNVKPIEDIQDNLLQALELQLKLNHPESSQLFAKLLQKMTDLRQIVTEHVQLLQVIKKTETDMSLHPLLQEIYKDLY
Method in brief: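 Stably transfected HEK293H cells (GeneBLAzer PPARg UAS-bla) were incubated with test substances for 17 h at 37C after a 5 h pre-incubation; beta-lactamase activity was then detected by FRET substrate fluorescence.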

[5] = target: Peroxisome proliferator-activated receptor gamma (Homo sapiens) (UniProt P37231); test: qHTS assay to identify small molecule antagonists of the peroxisome proliferator-activated receptor gamma (PPARg) signaling pathway (AID 743191; calls by dose curve; also: nearly all actives have a fitted effect of over 30% in size; also: potency is read from the fitted curve at half-maximal effect; as to ratio activity, negative = inhibition: series mostly up to about 63 µM)
Method in brief: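 GeneBLAzer PPARg UAS-bla HEK293H cells carrying a UAS-driven beta-lactamase reporter were plated at 3000 cells/well, preincubated 5 h at 37C, then given compound for 17 h at 37C; LiveBLAzer B/G FRET substrate was read after 1 h at room temperature.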

[6] = qHTS assay to identify small molecule antagonists of the peroxisome proliferator-activated receptor gamma (PPARg) signaling pathway - cell viability counter screen (AID 743194); conditions: Potency: co-treated with 50 nM rosiglitazone unless noted; also: nearly all actives have a fitted effect of over 55% in size; also: potency is read from the fitted curve at half-maximal effect
Method in brief: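 PPARg-UAS-bla HEK293H cells were plated, rested 5 h at 37 C, then treated with compounds plus rosiglitazone (50 nM final) for 17 h at 37 C; viability was then read by CellTiter-Glo luminescence after 30 min at room temperature.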

[7] = qHTS assay for small molecule agonists of the antioxidant response element (ARE) signaling pathway (AID 743202; active = well fitted activation curve with a large enough effect in the signal ratio in the repeat runs, not every such curve was filed as active; the % refers to the signal ratio)
Method in brief: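 Compounds delivered in DMSO to ARE-bla HepG2 cells (2,000 cells/well, pre-incubated 5 h) and left 16 h at 37 C. LiveBLAzer B/G FRET substrate then added for 2 h at RT before fluorescence reading.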

[8] = qHTS assay for small molecule activators of the heat shock response signaling pathway - cell viability counter screen (AID 743209); also: nearly all actives have a fitted effect of over 50% in size
Method in brief: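 Quantitative HTS format, Tox21 10K library. HeLa cells carrying an HSE-driven beta-lactamase reporter were treated 5 h at 37 C, then assessed for viability by CellTiter-Glo luminescence.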

[9] = qHTS assay for small molecule activators of the heat shock response signaling pathway (AID 743210; active = well fitted activation curve with a large enough effect in the signal ratio in the repeat runs, with a control signal flat, not every such curve was filed as active; the % refers to the signal ratio;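 also: HeLa cells with beta-lactamase reporter driven by heat shock elements; series mostly up to about 63 µM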)
Method in brief: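 Reporter gene assay: HeLa cells stably bearing an HSE-bla construct, compound treatment 5 h at 37 C, LiveBLAzer substrate 2.5 h at RT, fluorescence intensity.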

[10] = qHTS assay for small molecule agonists of the antioxidant response element (ARE) signaling pathway - cell viability counter screen (AID 743203; calls by dose curve; also: nearly all actives have a fitted effect of over 55% in size; also: potency is read from the fitted curve at half-maximal effect)
Method in brief: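 Cells (ARE-bla HepG2, 2,000/well) receive DMSO-dissolved compounds after a 5 hrs rest. Plates incubate 16 hrs at 37C/5% CO2. CellTiter-Glo luminescence is then recorded after 30 min at room temperature.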

Row | Structure (SMILES) | Potency [1] | Potency [2] | Potency [3] | Potency [4] | activation [4] | ratio activity, negative = inhibition [5] | Potency [6] | activation [7] | Potency [8] | Potency [9] | Potency [5] | Potency [7] | Potency [10]
1 | CCCCCCCCCCCC(=O)N(C)CC(=O)O | inactive | inactive | inactive | 15 µM (active) | 0.467% [at 7.08 µM] (inactive) | 4.34% [at 5.95 µM] (inactive) | inactive | -3.99% [at 8.36 µM] (inactive) | inactive | inactive |  |  | 
2 | O=[N+]([O-])c1cc(C(F)(F)F)ccc1Cl | inactive | inactive | inactive | inactive |  |  | inactive |  | inactive | inactive | inactive | inactive | inactive
3 | Cc1ccc(Cl)cc1 | inactive | inactive | inactive | inactive |  |  | inactive |  | inactive | inactive | inactive | inactive | inactive
4 | COCN(COC)c1nc(N(COC)COC)nc(N(COC)COC)n1 | inactive | inactive | inactive | inactive |  |  | inactive |  | inactive | inactive | inactive | inactive | inactive
5 | OC1CCCCC1 | inactive | inactive | inactive | inactive |  |  | inactive |  | inactive | inactive | inactive | inactive | inactive
6 | NC(N)=S | inactive | inactive | inactive | inactive |  |  | inactive |  | inactive |  | inactive | inactive | inactive
7 | Cc1nnc(NS(=O)(=O)c2ccc(N)cc2)s1 | inactive | inactive | inactive | inactive |  |  | inactive |  | inactive | inactive | inactive | inactive | inactive
8 | CCCOCC(C)O (stereo not given) | inactive | inactive | inactive | inactive |  |  | inactive |  | inactive | inactive | inactive | inactive | inactive
9 | O=c1c(O)c(-c2ccc(O)c(O)c2)oc2cc(O)cc(O)c12 | inactive | 61.2 µM (active) and 54.9 µM (active) and 61.1 µM (active) | inactive | inactive |  |  | inactive |  | inactive |  | inactive | inactive | inactive
10 | OCC(O)CS (stereo not given) | inactive | inactive | inactive | inactive |  |  | inactive |  | inactive | inactive | inactive | inactive | inactive
11 | O=C1OC(=O)c2c(Cl)c(Cl)c(Cl)c(Cl)c21 | inactive | inactive | inactive | inactive |  |  | inactive |  | inactive | inactive | inactive | inactive | inactive
12 | CC(COCC(C)OC(=O)c1ccccc1)OC(=O)c1ccccc1 (stereo not given) | inactive | inactive | inactive | inactive |  |  | inactive |  | inactive | inactive | inactive | inactive | inactive
13 | Cc1ccccc1Cl | inactive | inactive | inactive | inactive |  |  | inactive |  | inactive | inactive | inactive | inactive | inactive
14 | CCc1cccc(O)c1 | inactive | inactive | inactive | inactive |  |  | inactive |  | inactive | inactive | inactive | inactive | inactive
15 | CC1(C)C(=O)N(Cl)C(=O)N1Cl | inactive | inactive | inactive | inactive |  |  | inactive |  | inactive | inactive | inactive | inactive | inactive
16 | C=C1C[C@]23C[C@@]1(O)CC[C@H]2[C@@]12C=C[C@H](O)[C@@](C)(C(=O)O1)[C@H]2[C@@H]3C(=O)O | inactive | inactive | inactive | inactive |  |  | inactive |  | inactive |  | inactive | inactive | inactive
17 | COc1ccc([C@@H]2CC(=O)c3c(O)cc(O[C@@H]4O[C@H](CO[C@@H]5O[C@@H](C)[C@H](O)[C@@H](O)[C@H]5O)[C@@H](O)[C@H](O)[C@H]4O)cc3O2)cc1OC | inactive | inactive | inactive | inactive |  |  | inactive |  | inactive | inactive | inactive | inactive | inactive
18 | CC(=O)Nc1ccc(CC(=O)O)cc1 | inactive | inactive | inactive | inactive |  |  | inactive |  | inactive | inactive | inactive | inactive | inactive
19 | Cc1ccccc1C=O | inactive | inactive | inactive | inactive |  |  | inactive |  | inactive | inactive | inactive | inactive | inactive
20 | Cc1ccc([N+](=O)[O-])cc1N | inactive | 61 µM (active) | inactive | inactive |  |  | inactive |  | inactive | inactive | inactive | inactive | inactive
21 | CC(C)c1ccc(C(C)C)cc1 | inactive | inactive | inactive | inactive |  |  | inactive |  | inactive | inactive | inactive | inactive | inactive
22 | COc1c(Cl)ccc(Cl)c1C(=O)O | inactive | inactive | inactive | inactive |  |  | inactive |  | inactive | inactive | inactive | inactive | inactive
23 | OC[C@H]1O[C@@H](Oc2ccc(O)cc2)[C@H](O)[C@@H](O)[C@@H]1O | inactive | inactive | inactive | inactive |  |  | inactive |  | inactive | inactive | inactive | inactive | inactive
24 | CN1CCCC1=O | inactive | inactive | inactive | inactive |  |  | inactive |  | inactive | inactive | inactive | inactive | inactive
25 | CCCCCC(C)=O | inactive | inactive | inactive | inactive |  |  | inactive |  | inactive | inactive | inactive | inactive | inactive

Row | Structure (SMILES) | Potency [1] | Potency [2] | Potency [3] | Potency [4] | activation [4] | ratio activity, negative = inhibition [5] | Potency [6] | activation [7] | Potency [8] | Potency [9] | Potency [5] | Potency [7] | Potency [10]
26 | N#CCC(=O)O | inactive | inactive | inactive | inactive |  |  | inactive |  | inactive | inactive | inactive | inactive | inactive
27 | Cc1cc(C)c(O)c(C)c1 | inactive | inactive | inactive | inactive |  |  | inactive |  | inactive | inactive | inactive | inactive | inactive
28 | O=C(O)C1=NN(c2ccc(S(=O)(=O)O)cc2)C(=O)C1 | inactive | inactive | inactive | inactive |  |  | inactive |  | inactive | inactive | inactive | inactive | inactive
29 | C=C(CC(=O)O)C(=O)O | inactive | inactive | inactive | inactive |  |  | inactive |  | inactive | inactive | inactive | inactive | inactive
30 | CCCCC(=O)O | inactive | inactive | inactive | inactive |  |  | inactive |  | inactive | inactive | inactive | inactive | inactive
31 | Cc1ccc(C(C)C)cc1 | inactive | inactive | inactive | inactive |  |  | inactive |  | inactive | inactive | inactive | inactive | inactive
32 | CC(=O)C(C)C | inactive | inactive | inactive | inactive |  |  | inactive |  | inactive | inactive | inactive | inactive | inactive
33 | CC(C)=CCC/C(C)=C/C=O | inactive | inactive | inactive | inactive |  |  | inactive |  | inactive | inactive | inactive | inactive | inactive
34 | Cc1cc(CC(=O)O)n(C)c1C(=O)c1ccc(Cl)cc1 | inactive | inactive | inactive | inactive |  |  | inactive |  | inactive | inactive | inactive | inactive | inactive
35 | CC(C=O)Cc1ccc(C(C)(C)C)cc1 (stereo not given) | inactive | inactive | inactive | inactive |  |  | inactive |  | inactive | inactive | inactive | inactive | inactive
36 | O=C(Cl)c1ccc(C(=O)Cl)cc1 | inactive | inactive | inactive | inactive |  |  | inactive |  | inactive | inactive | inactive | inactive | inactive
37 | C[n+]1ccn(CCO)c1 | inactive | inactive | inactive | inactive |  |  | inactive |  | inactive |  | inactive | inactive | inactive
38 | C[Si](C)(C)N[Si](C)(C)C | inactive | inactive | inactive | inactive |  |  | inactive |  | inactive | inactive | inactive | inactive | inactive
39 | COc1cc(NC(=O)CC(C)=O)c(OC)cc1Cl | inactive | 24.4 µM (active) and 686 nM (active) | inactive | inactive |  |  | inactive |  | inactive | inactive | 19.5 µM (active) |  | inactive
40 | OB(O)O | inactive | inactive | inactive | inactive |  |  |  |  | inactive | inactive | inactive | inactive | 
41 | O=C(c1ccccc1)c1ccc(O)c(O)c1O | inactive | inactive | inactive | inactive |  |  | inactive |  | inactive | inactive |  |  | inactive
42 | O=C1O[C@H]([C@H](O)CO)C(O)=C1O | inactive | inactive | inactive | inactive |  |  | inactive |  | inactive |  | inactive | inactive | 
43 | COc1ccc(N)c(OC)c1 | inactive | inactive | inactive | inactive |  |  | inactive |  | inactive | inactive | inactive | inactive | 
44 | CCCCCCCCO | inactive | inactive | inactive | inactive |  |  | inactive |  | inactive | inactive | inactive | inactive | 
45 | Cc1ccc(C)c(S(=O)(=O)O)c1 | inactive | inactive | inactive | inactive |  |  | inactive |  | inactive | inactive |  | inactive | inactive
46 | CC(O)CNCC(C)O (stereo not given) | inactive | inactive | inactive | inactive |  |  | inactive |  | inactive | inactive | inactive |  | 
47 | c1cnc2c(c1)ccc1cccnc12 | 5.5 µM (active) | 55 µM (active) and 54.5 µM (active) and inactive | inactive | inactive |  |  | 1.23 µM (active) |  | inactive |  | 1.56 µM (active) |  | 5.45 µM (active)
48 | C1CCCNCC1 | inactive | inactive | inactive | inactive |  |  | inactive |  | inactive | inactive | inactive | inactive | 
49 | NC(=O)c1ncn([C@@H]2O[C@H](CO)[C@@H](O)[C@H]2O)n1 | inactive | inactive | inactive | inactive |  |  | inactive |  | inactive | inactive | inactive | inactive | 
